This is a sample that favours compounds with a hit; in the whole collection about 1.2% have one here.
KinaseGlo FLuc: Counterscreen for Luciferase (Kinase-Glo TM) Inhibition; actives 0.28% (n = 200,000); Kinase-Glo luciferase, ATP luminescence, 8 min; Potency, µM (highest dose often 38.3 µM), without a hit: at the top dose activity change, negative = inhibition, usual class: inhibitors; active means well fitted inhibition curve with a large enough effect; inconclusive means small, poorly fitted or top-dose-only effect; further: potency means the concentration at half of the fitted maximal effect; nearly all actives have a fitted effect of over 60% in size
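Inhibition of Kinase-Glo luciferase light generation was assessed at 10 uM ATP in pH 7.2 imidazole buffer, with luminescence measured after eight minutes at ambient temperature.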
KCNH2 3.1 inh: qHTS for Inhibitors of KCHN2 3.1: Mutant qHTS; Potassium voltage-gated channel subfamily H member 2, brain isoform KCNH2 3.1 (human); U2OS KCNH2 3.1, thallium flux FluxOr; active compounds read low; activity change, % (tested at about 1.8 µM); actives 0.95% (n = 340,000); AID 720553, 2013;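 active means maximum activity change below -70%; inconclusive means maximum activity change from -70% to -50%; inactive means maximum activity change above -50%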;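 further: thallium influx rate constant from kinetic fluorescence after stimulation buffer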
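Virally transduced U2OS (3.1 isoform, 4 h infection in dark at RT) → overnight 37 C → FluxOr + Red40 in HBSS/HEPES, 45 min → stimulation buffer, 2 min kinetic read → rate constant vs DMSO controls.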
hERG WT inh: qHTS for Inhibitors of KCHN2 3.1: Wildtype qHTS; actives 0.37% (n = 340,000); Voltage-gated inwardly rectifying potassium channel KCNH2 (Homo sapiens), Q12809; U2OS, BacMam KCNH2, thallium flux FluxOr; active compounds read low; activity change, % at 1.84 µM;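 active means maximum activity change below -70%; inconclusive means maximum activity change between -70% and -50%; inactive means maximum activity change above -50%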
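U2OS cells were transduced with wild-type KCNH2 virus (2.03 x 10^8 / mL) for 4 h at room temperature, then cultured overnight at 37 C. Thallium flux was read with FluxOr dye. Rate constants were normalized to DMSO controls.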
An asterisk follows results filed as active; i = inactive; ? = inconclusive; . = not tested or not shown; [ ] = remark or other dose. On the % scale 0 is the no-effect control and ±100 the full control effect.

SMILES	KinaseGlo FLuc	KCNH2 3.1 inh	hERG WT inh
COc1ccccc1CNC(=O)CN1C(=O)NC2(CCCCCCC2)C1=O	.	13	4
O=[N+]([O-])c1ccc(OCCCOc2cccc3cccnc23)cc1	.	-80*	-19
COc1ccc(/C=N/NC(=O)c2cccc([N+](=O)[O-])c2)cc1OC	-4%	17	5
COc1ccc(N2CCN(S(=O)(=O)c3c(C)nc4scc(C)n4c3=O)CC2)cc1	.	-17	-4
COc1ccc2nc(NN=C(C)c3ccccn3)cc(C)c2c1	.	-19	-21
Cc1noc(C)c1S(=O)(=O)Nc1c(C)n(C)n(-c2ccccc2)c1=O	9%	-26	-79*
Cc1ccc(OC(=O)N(C)C[C@@H]2OCc3cn(nn3)CCCC(=O)N([C@@H](C)CO)C[C@H]2C)cc1	.	-70*	18
COc1cccc(OC)c1OCCCc1c(C)n[nH]c1C	-2%	24	-4
O=C(NCC1CCCO1)c1cc(C(=O)c2ccc(Cl)cc2Cl)c[nH]1 (configuration not stated)	4%	-18	2
S=c1nc(SCc2ccccc2)[nH]c2ccccc12	-1%	-128*	?
COc1cc(C(=O)OCC(=O)Nc2ccc(S(=O)(=O)N3CCCC3)cc2)cc(OC)c1OC	.	2	-3
Cc1ccccc1NC(=O)Cc1nnc(SCC(=O)N2CCOCC2)n1C	.	-2	-18
Cc1cc(C)c2sc(N(CCN(C)C)C(=O)c3c(F)cccc3F)nc2c1	-1%	4	9
COc1ccc(-c2sc3ccc(OC)cc3c2-c2ccc(OC)c(F)c2)cc1	.	-4	-16
Cc1c(N2CCCC2)cc2c(c1N)C(C)(C)CC2(C)C	.	-13	-4
Cc1cc(C(=O)N(CCC#N)Cc2cccs2)no1	.	-4	-7
Clc1ccc(CN2C3=NCCCN3c3ccccc32)c(Cl)c1	.	-94*	-1
CCN(Cc1ccccc1)C1CCN(Cc2ccccc2)CC1	.	3	14
COc1ccc(CC(=O)NCc2ccc(-n3cccc3)cc2)cc1OC	.	3	5
O=[N+]([O-])c1cc(C(F)(F)F)ccc1-n1nnc2ccccc21	.	1	-20
CCOc1ccc(/C=C2/SC(=O)NC2=S)cc1	1%	-94*	-16
CCCCNc1c(-c2ccc(SC3CCCCC3)c(OC)c2)nc2ccc(Cl)cn12	.	-97*	-29
N#Cc1nc(-c2ccccc2Cl)oc1NCC1CCCO1 (configuration not stated)	1%	-72*	-14
Cc1cc(C)cc(NS(=O)(=O)c2ccc3c(c2)C(C)(C)C(=O)N3C)c1	.	2	-3
CCC(c1nnc(SCC(=O)Nc2ccc(N3CCOCC3)cc2)n1Cc1ccccc1)N(C)C (configuration not stated)	.	-3	8
SMILES	KinaseGlo FLuc	KCNH2 3.1 inh	hERG WT inh
Brc1ccc2c(c1)OCCOCCOc1cc(Br)ccc1OCCOCCOCCO2	5%	-96*	-88*
COc1ccc(OC(=O)N(C)C[C@H]2OCc3cn(nn3)CCCC(=O)N([C@H](C)CO)C[C@@H]2C)cc1	.	-7	0
Cc1noc(C)c1S(=O)(=O)N1CCN(S(=O)(=O)c2ccccc2C#N)CC1	.	0	-8
O=[N+]([O-])c1ccc(-c2ccc(/C=N/Nc3nc(N4CCCC4)nc(N4CCCC4)n3)o2)cc1	0%	?	i
CC1CC(C)CN(S(=O)(=O)c2ccc3c(c2)oc(=O)n3CC(=O)NCc2cccnc2)C1 (configuration not stated)	.	-2	-157*
CC(C)N(Cc1nccn1C)C(=O)C1CCC(=O)N(CCc2ccccc2)C1 (configuration not stated)	.	19	-11
Nc1cc(C(=O)OCC(=O)Nc2cccc(S(=O)(=O)N3CCOCC3)c2)ccc1Cl	.	-2	-4
COc1cc(-c2cn[nH]c2N)cc(OC)c1OC	5%	-79*	-7
CCOc1cc(/C=C\[N+](=O)[O-])ccc1OCC(=O)N1CCOCC1	-3%	1	4
COc1ccccc1-c1cc(SC)c(C#N)c(=O)o1	-7%	34	.
Nc1ncnc2c1ncn2[C@H]1O[C@@H](CO)[C@@H](O)[C@H]1N	-3%[7.66 µM]	.	.
Cc1cccc(OCC(=O)N2CCc3ccccc3C2)c1C	.	7	-8
Cn1nnnc1SCC(=O)NC1CCCCC1	0%	-4	-26
CCOc1ccc(NC(=O)c2ccc(F)c(S(=O)(=O)N3CCN(c4ccccn4)CC3)c2)cc1	-4%	-71*	3
CCOC(=O)N1CCN(C(=O)NC2CCCCC2)CC1	2%	-71*	2
CCOC1(/N=C(\C)NS(=O)(=O)c2ccc(Cl)cc2)C(C)=CC(=O)C=C1C	-1%	-99*	17
Cc1ccc(S(=O)(=O)NCC(=O)OC2CCOC2=O)cc1 (configuration not stated)	0%	-95*	-126*
CCCCOc1cccc(C(=O)Nc2ccc(NC(=O)c3ccco3)cc2)c1	.	2	9
CN1CCN(C(=O)c2ccccc2NC(=O)c2sc3ccccc3c2Cl)CC1	.	12	-40
COc1ccc(C)cc1NC(=O)c1sc2nc(C)nc(N3CCOCC3)c2c1C	.	22	-5
COc1ccc(NC(=O)c2nc3nccc(C)n3n2)cc1S(=O)(=O)N1CCOCC1	.	-18	-36
O=[N+]([O-])c1ccc(Cc2ccc([N+](=O)[O-])cc2)cc1	.	-10	0
COCc1ccc(CN2CCC(C(=O)Nc3cccc(-c4cccc(Cl)c4)c3)CC2)o1	.	-81*	-82*
CCc1ccc(OCCCC(=O)Nc2nnc(C3CCCO3)s2)cc1 (configuration not stated)	-2%	0	-248*
O=S(=O)(c1ccccc1)N1CCNCC1	.	17	10
SMILES	KinaseGlo FLuc	KCNH2 3.1 inh	hERG WT inh
CC(C)CC(=O)C(=O)O	.	3	-2
Cc1c(CN2CCC(C(=O)Nc3cccc(-c4cccc(Cl)c4)c3)CC2)cnn1C	.	-85*	-100*
COc1cc(OC)c2c(-c3cccc(/C=C/c4ccc(F)cc4)c3)cc(=O)oc2c1	2%[39.9 µM]	-19	-153*
CC(=O)Nc1ccc(NC(=O)c2c([N+](=O)[O-])c(C(C)(C)C)nn2C)cc1	.	-18	-4
Cc1ccc(C(=O)Nc2cc3ccccc3oc2=O)cc1	8.9µM*	-4	4
CC1CC(c2ccccc2)=Nc2ccccc2N1 (configuration not stated)	.	14	1
CCn1cc(C(=O)Nc2ccc(Cl)cc2Cl)cn1	.	25	2
